Rows were chosen to be rich in hits. Some 11% of all compounds tested hit in one or more screens of this group.
USP28 inh – blocks human USP28 ubiquitin-rhodamine cleavage; 47,000 compounds, 3% hits; AID 1645857; purified USP28, Ub-rhodamine cleavage fluorescence, 30 min; inhibition, % at 25 µM; Q96RU2
USP17 block – blocks human USP17 ubiquitin-rhodamine cleavage; purified USP17, Ub-rhodamine cleavage fluorescence, 3 h; 47,000 compounds, 6.5% hits; AID 1645855; inhibition, % at 50 µM; A8MUK1
USP30 inh – inhibitors of human USP30 deubiquitinase. purified USP30, Ub-rhodamine cleavage fluorescence. 47,000 compounds, 5.3% hits. inhibition, % at 25 µM
Target sequence (Q70CQ3 whole entry, looked up): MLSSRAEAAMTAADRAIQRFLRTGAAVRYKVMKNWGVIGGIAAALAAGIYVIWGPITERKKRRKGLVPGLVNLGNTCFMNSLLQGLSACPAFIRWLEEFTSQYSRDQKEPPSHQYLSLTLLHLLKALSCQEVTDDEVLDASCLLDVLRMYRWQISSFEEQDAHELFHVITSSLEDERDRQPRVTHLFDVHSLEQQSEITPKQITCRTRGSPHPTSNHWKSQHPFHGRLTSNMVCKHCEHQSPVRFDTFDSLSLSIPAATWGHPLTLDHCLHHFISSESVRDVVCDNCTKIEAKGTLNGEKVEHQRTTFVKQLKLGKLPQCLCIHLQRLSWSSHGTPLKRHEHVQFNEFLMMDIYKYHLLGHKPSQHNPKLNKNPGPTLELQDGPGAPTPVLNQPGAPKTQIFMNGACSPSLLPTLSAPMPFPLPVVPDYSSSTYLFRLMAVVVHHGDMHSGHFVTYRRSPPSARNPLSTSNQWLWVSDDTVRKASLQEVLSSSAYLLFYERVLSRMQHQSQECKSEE
Starred values were filed as active, the others as inactive. Rule as the data show it: active = inhibition above about 30%; inactive = the rest.

Results for CN(C)[C@@H]1[C@@H](O)[C@H](Oc2cccc(F)c2)C[C@H]1NC(=O)c1cncn1C ?
USP28 inh: 2; USP17 block: 0; USP30 inh: 4

How did COc1ccc(CCNC(=O)COc2ncnc3oc(C)c(C)c23)cc1OC do in these assays?
USP28 inh: 57*; USP17 block: -2; USP30 inh: -10

What do the screens show for `O=C(Nc1cccc(-c2nc3ncccc3o2)c1)c1ccc([N+](=O)[O-])cc1`?
USP28 inh: 20; USP17 block: 20; USP30 inh: 6

Results for COc1ccc(NC(=O)c2nnc3c(-c4ccccc4)c(C)nn3c2C)cc1 ?
USP28 inh: -23; USP17 block: 14; USP30 inh: -42

What do the screens show for `Nc1nc2c(c(=O)[nH]1)CCO2`?
USP28 inh: -1; USP17 block: -2; USP30 inh: 1

What do the screens show for `O=C1c2ccccc2NC2(C(=O)Nc3ccc(Br)cc32)N1c1ccccc1` (stereo unspecified)?
USP28 inh: 86*; USP17 block: 24; USP30 inh: 19

How did Nc1ccccc1-c1nnc(SCC(=O)c2ccccc2)o1 do in these assays?
USP28 inh: 15; USP17 block: 16; USP30 inh: 33*

What do the screens show for `CN1CCCN(C(=O)c2c3c(NCc4ccccc4)ncnc3n3ccccc23)CC1`?
USP28 inh: -120; USP17 block: -103; USP30 inh: -411

What do the screens show for `CC1(C(=O)NC2CCCC2)CCC(=O)N1CCCc1ccccc1` (stereo unspecified)?
USP28 inh: -16; USP17 block: -9; USP30 inh: -11

Results for O=C(CSc1nnc(-c2ccncc2)n1Cc1ccccc1)c1ccc2[nH]c(O)cc2c1 ?
USP28 inh: 27; USP17 block: 58*; USP30 inh: -48

How did Cc1ccc(-c2nc(N3CCOCC3)sc2C(=O)NCC2CCCO2)cc1 (stereo unspecified) do in these assays?
USP28 inh: 5; USP17 block: 6; USP30 inh: 13

How did CC(C)N(C(=O)c1c([C@H](C)C(C)(C)O)ccc2ccccc12)C(C)C do in these assays?
USP28 inh: 5; USP17 block: 10; USP30 inh: 16

How did O=C(CSc1c[nH]c2ccccc12)Nc1ccc2c(c1)OCO2 do in these assays?
USP28 inh: 8; USP17 block: -15; USP30 inh: -11

Results for COc1cccc(NC(=O)C2C3C=CC4(O3)C2C(=O)N(CCc2ccc(Cl)cc2)C4C(=O)NC2CCCCC2)c1 (stereo unspecified) ?
USP28 inh: 13; USP17 block: 6; USP30 inh: 7

How did c1ccc(-c2cn(-c3ccccc3)c3ncnc(NC4CC4)c23)cc1 do in these assays?
USP28 inh: 35*; USP17 block: -7; USP30 inh: 4

Results for Cc1oc(-c2[nH]ncc2C(=O)N2CCCC2)cc1S(=O)(=O)NCc1cccc(F)c1 ?
USP28 inh: -2; USP17 block: -9; USP30 inh: -72

How did Nc1c(-c2ccccc2)nc2ccccn12 do in these assays?
USP28 inh: 6; USP17 block: 1; USP30 inh: 20

How did O=C(c1cccc([N+](=O)[O-])c1)[C@H]1[C@]2(C(=O)Nc3ccccc32)[C@@H]2CCCN2[C@@]12C(=O)Nc1ccccc12 do in these assays?
USP28 inh: 35*; USP17 block: 6; USP30 inh: 18

Results for COc1ccccc1NC(=O)C1=C(C)Nc2nc(-c3ccc(N(C)C)cc3)nn2C1c1ccncc1 (stereo unspecified) ?
USP28 inh: 3; USP17 block: 40*; USP30 inh: 30*

How did CCCc1nc2sc3c(N(CC)CC)ncnc3c2c2c1CCC2 do in these assays?
USP28 inh: 52*; USP17 block: -2; USP30 inh: -9

What do the screens show for `Cn1ccc(-c2nc3ccccc3[nH]2)n1`?
USP28 inh: -4; USP17 block: 11; USP30 inh: 13

What do the screens show for `Cc1cccc(C(=O)N2C[C@H](c3nc(-c4ccccc4)no3)[C@@H](C)C2)c1`?
USP28 inh: 8; USP17 block: 3; USP30 inh: 11

Results for CC1Cc2ccccc2N1C(=O)Cn1c(=O)cc(O)c2ccccc21 (stereo unspecified) ?
USP28 inh: 57*; USP17 block: -7; USP30 inh: 2

What do the screens show for `Cc1nc(-c2ccc(C(=O)NCc3ccc(F)cc3)cc2)cs1`?
USP28 inh: 10; USP17 block: 52*; USP30 inh: 11

What do the screens show for `COCC1c2c(cnn2CC2CC2)CCN1C(=O)c1cnccn1` (stereo unspecified)?
USP28 inh: -12; USP17 block: -32; USP30 inh: -32

How did C=C1O[C@](CO)(n2cnc3c(N)ncnc32)[C@@H](O)[C@H]1O do in these assays?
USP28 inh: -9; USP17 block: -19; USP30 inh: -16

How did O=S(Cc1cc(Sc2ccccc2)nc(-c2ccccc2)n1)c1ccccc1 (stereo unspecified) do in these assays?
USP28 inh: 13; USP17 block: 3; USP30 inh: 34*

What do the screens show for `O=C(C1CCCNC1)N1CCCn2cc(-c3ccccc3)nc21` (stereo unspecified)?
USP28 inh: 6; USP17 block: -20; USP30 inh: 1

What do the screens show for `Cc1ccc(-n2ncc3c2ncn2c(C(C)(C)C)nnc32)cc1C`?
USP28 inh: 7; USP17 block: 6; USP30 inh: 15

High-throughput results deposited in PubChem BioAssay by Buhrlage Lab, Dana-Farber Cancer Institute and Novartis Institutes for BioMedical Research (Cambridge, Mass).
